Experimental findings from PubChem BioAssay AID1053144 (Broad Institute, 2014) are described below.

In all, about 3,400 compounds went through this assay and about 160 (4.7%) were called active.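 How the source made its calls: active means fitted curve reaches 30% activation at a concentration no higher than the top valid tested dose, luminescence rising; inconclusive means no clear call, values can overlap the other calls; inactive means signal moving opposite to the expected increase, plus the rest.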 Not all results are given here. Entries with a potency or affinity are not part of this list.

The assay in a line: TCF/LEF reporter activation in neural progenitors – cell-based, iPS-derived NPC, luciferase, Wnt3a, cherry-pick, dose response (AID 1053144).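 Further: Wnt3a stimulus is conditioned medium from Wnt3a-transfected mouse L cells at 5% in well; 0% = neutral control wells and 100% = CHIR-99021 positive control wells.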 The conditions noted are these: Wnt3a EC25, 24 h; series mostly up to 26 µM; activation: at the top concentration.
Take `Cc1occc1C(=O)N/N=C/c1ccc2c(c1)OCO2`: the “activation” value is 2.18% (inactive).

`O=C(NN=Cc1ccc2c(c1)OCO2)c1ccccc1`: the “activation” value is 18.2% (inactive).

For the compound `CCOC(=O)c1ccc(NC(=O)N(CC)CC)cc1`, the “activation” value is 11.7% (inactive). In the case of `CCOC(=O)c1ccc(-c2ccc(C=O)o2)cc1`, the “activation” value is 7.08% (inactive). Turning to `O=C(Nc1ccc2c(c1)OCCO2)c1cncc(Br)c1`, the “activation” value is 6.75% (inactive).

As to `C=CCn1c(C)cc(C(=O)CSc2nc3ccccc3o2)c1C`, the “activation” value was 2.6% (inactive). The result for `COc1cc(C2C3=C(CC(C)(C)CC3=O)Nc3c2c(=O)[nH]c(=O)n3Cc2ccccc2)ccc1O` (stereo unspecified) reads 3.49% (inactive). For `O=C(c1ccc(Br)cc1)c1coc2ccc(O)cc12`, the “activation” value is 18.8% (inactive). For the compound `CC(=O)Oc1ccc2occ(C(=O)c3cccs3)c2c1`, the “activation” value is 17.3% (inactive). The result for `COc1ccc(C(=O)NN/C(=N/S(=O)(=O)c2ccc(C)cc2)c2ccccc2)cc1` reads 7.8% (inactive). With `Cc1[nH]c2ccc(F)cc2c1CCN1C(=O)OC(C)(C)C1(C)O` (stereo unspecified), the “activation” value was 5.62% (inactive). The result for `COc1cc(/C=C/C(=O)N2CCC=CC2=O)cc(OC)c1OC` reads -6.11% (inactive); that for `COc1ccc(C(=O)O/N=C(\N)c2ccccc2)cc1OC`, 11.8% (inactive). As for `Oc1ccc(-c2cn3ccccc3n2)cc1`, the “activation” value is 23.2% (inactive). In the case of `CC(=O)Nc1ccccc1OCC(=O)c1ccc2c(c1)OCO2`, the “activation” value is 9.06% (inactive). Take `Clc1ccccc1/C=C/c1nc(-c2cccnc2)no1`: the “activation” value was 6.34% (inactive). For `C(=C\c1nc(-c2ccncc2)no1)/c1ccccc1`, the “activation” value is 9.12% (inactive). `Cc1ccc(NC(=O)C(=O)c2c[nH]c3ccccc23)cc1`: the “activation” value is 9.92% (inactive).

For `COc1ccc2[nH]cc(/C=C/C(=O)c3ccccc3)c2c1`, the “activation” value is 20.3% (inactive). Turning to `Cc1cccc2cc(/C=N/Nc3ccc(C(=O)O)cc3)c(Cl)nc12`, the “activation” value is 8.76% (inactive). As to `Brc1ccccc1-n1nnc(-c2cnc3ccccc3c2)n1`, the “activation” value was 3.75% (inactive). With `COc1ccc(-c2ccc(SCC(=O)Nc3nnc(C)s3)nn2)cc1`, the “activation” value was 3.75% (inactive). For the compound `COc1ccc(C(=O)Nc2cc(C)on2)cc1`, the “activation” value is 4.98% (inactive). In the case of `O=C(COc1ccc([N+](=O)[O-])cc1Cl)N1CCc2ccccc21`, the “activation” value was 5.95% (inactive).

`O=C(COc1ccc2c(c1)CCC2)N1CCc2ccccc21`: the “activation” value was 16.6% (inactive).

`O=C(Nc1ccccc1O)c1csc2c1CCCC2`: the “activation” value was 6.88% (inactive). `O=C(Nc1ccccn1)C(=O)Nc1ccccn1`: the “activation” value is 7.92% (inactive). For the compound `Cc1cc(SCC(=O)c2ccc(Cl)cc2)nc(=O)[nH]1`, the “activation” value is 8.19% (inactive). For `O=C(Nc1nc(-c2ccccn2)cs1)C12CC3CC(CC(O)(C3)C1)C2`, the “activation” value was 8.62% (inactive). The result for `CCC(C)NC(=O)c1cc(-c2ccc3c(c2)OCO3)on1` (stereo unspecified) reads 13.7% (inactive); that for `c1ccc(N=NC2=NN(c3ccccc3)CS2)cc1`, 11.2% (inactive); that for `O=c1c(N=Nc2ccccc2)c[nH]n1-c1ccccc1`, 14.2% (inactive).

As for `CCc1ccc(C(=O)CCC(=O)Nc2ccc(OC)c(S(=O)(=O)N3CCCCC3)c2)cc1`, the “activation” value was 5.78% (inactive). As for `CCOc1ccccc1-n1nnnc1SCC(=O)O`, the “activation” value is 0.553% (inactive). The result for `Cc1c(CC(=O)N[C@H](C(=O)O)C(C)C)c(=O)oc2cc3c(cc12)CCC(C)(C)O3` reads 5.83% (inactive); that for `O=C(Nc1ccc2nc(-c3ccco3)[nH]c2c1)c1ccco1`, 12.9% (inactive); that for `Cn1cccc1-c1nc2ccc(NC(=O)c3ccco3)cc2[nH]1`, 11.8% (inactive). With `O=C(Nc1ccc2c(c1)Cc1ccccc1-2)c1ccccc1F`, the “activation” value was 6.96% (inactive). For the compound `Cc1ccc(C)c(N2CCN(C(=O)CCc3nc(-c4ccccc4C(F)(F)F)no3)CC2)c1`, the “activation” value was 12.2% (inactive). The result for `CCOC(=O)C1CCCN(C(=O)CCc2nnc(-c3ccc(C(C)=O)s3)o2)C1` (stereo unspecified) reads 10.3% (inactive); that for `Cc1ccc(OCc2cc(C(=O)N3CCN(c4ccccc4)CC3)no2)cc1C`, 15.5% (inactive).

In the case of `CC(=O)Nc1cccc(NC(=O)c2cc3ccccc3o2)c1`, the “activation” value was 7.51% (inactive). Consider `CC(C)(C)C(=O)Nc1ccc(C(=O)Nc2cccnc2)cc1`, for which the “activation” value was 4.16% (inactive). On to `COc1cccc(/C=C/c2ccc3cccc(O)c3n2)c1OC`, for which the “activation” value is 6.83% (inactive). The result for `COc1cc(/C=C/c2ccc3cccc(O)c3n2)cc(Cl)c1OC` reads 2.28% (inactive); that for `COc1cc(/C=C/C(=O)OCC(=O)NCCc2ccccc2)cc(OC)c1OC`, 1.5% (inactive). For the compound `Oc1ccc(Cl)cc1C=NN1CCCCCC1`, the “activation” value was 5.75% (inactive). With `COc1ccc(-c2nc3ccccc3s2)cc1NC(C)=O`, the “activation” value is 8.89% (inactive).

As for `CCN1CCN(C(=O)c2ccc(-c3nc4ccccc4s3)s2)CC1`, the “activation” value was 6.07% (inactive). On to `CN(CCO)c1c2c(nc3cc(-c4cccc(F)c4)nn13)CCCC2`, for which the “activation” value was 4.94% (inactive). Consider `O=C(c1ccccc1)c1nnc(-c2ccccc2F)o1`, for which the “activation” value is 3.17% (inactive). The result for `O=[N+]([O-])c1cccc(C2=NC(c3ccccc3)CO2)c1` (stereo unspecified) reads 5.82% (inactive); that for `O=C(c1cc(-c2cccc(O)c2)on1)N1CCOCC1`, 0.173% (inactive). For the compound `O=C(c1cc(-c2cccc(O)c2)on1)N1CCCCC1`, the “activation” value is 5.31% (inactive). With `Cc1cc(=O)oc2cc(OCC(=O)Nc3nccs3)ccc12`, the “activation” value is 5.74% (inactive). The result for `Cn1cccc1/C=C1\SC(=O)N(c2ccccc2)C1=O` reads 6.73% (inactive); that for `CCn1cc(S(=O)(=O)CC(=O)Nc2ccc3c(c2)OCO3)c2ccccc21`, 1.02% (inactive). In the case of `CC(=O)Oc1ccc(-c2csc(Nc3ccccn3)n2)cc1`, the “activation” value was 6.84% (inactive). Take `CC(=O)c1sc(NC(=O)c2ccc3c(c2)OCO3)nc1C`: the “activation” value is 5.81% (inactive). As for `CC(C)NC(=O)N1CCCN(c2nc3ccc(Cl)cc3s2)CC1`, the “activation” value was 0.108% (inactive). The result for `O=C(NCCO)c1ccc2c3n(nc2c1)-c1ccccc1CO3` reads 7.92% (inactive). As for `CC(C)NC(=O)c1ccc2c3n(nc2c1)-c1ccc(Cl)cc1CO3`, the “activation” value was 17.6% (inactive). With `Cc1ccc2c(c1)COc1c3ccc(C(=O)NC(C)C)cc3nn1-2`, the “activation” value was 10.5% (inactive).

On to `Cc1ccc2c(c1)COc1c3ccc(C(=O)NCCO)cc3nn1-2`, for which the “activation” value was 9.09% (inactive).

Take `C=CCNC(=O)c1ccc2c3n(nc2c1)-c1ccc(C)cc1CO3`: the “activation” value is 15.7% (inactive). Take `C[C@@H](CO)NC(=O)c1ccc2c3n(nc2c1)-c1ccc(Cl)cc1CO3`: the “activation” value is 13.9% (inactive). `O=C(c1ccco1)N1CCN(c2ccc(N3CCCCC3)nn2)CC1`: the “activation” value is 7.55% (inactive).

Turning to `c1cn2c(Nc3ccc4c(c3)OCCO4)c(-c3ccc(N4CCOCC4)cc3)nc2cn1`, the “activation” value was 9.24% (inactive).

Consider `Cc1nn(C(=O)c2cccs2)c(N)c1-c1ccccc1`, for which the “activation” value was 11.2% (inactive). `O=C(/C=C/c1ccc([N+](=O)[O-])cc1)Nc1cccnc1`: the “activation” value is 10.1% (inactive).

As for `COc1ccc(OC)c(NC(=O)CSc2nnc(C3CCCCC3)n2-c2ccccc2)c1`, the “activation” value is 0.506% (inactive). Regarding `O=C(COc1ccc2ccccc2c1)N1CCCC1`, the “activation” value was 7.07% (inactive). `O=C(OCC(=O)N1CCOCC1)c1ccc2ccccc2c1O`: the “activation” value was 9.5% (inactive). As for `O=C(Nc1ccc(-c2cn3ccsc3n2)cc1)C1CC1`, the “activation” value was 8.33% (inactive). The result for `O=C(Nc1ccc(C(=O)c2ccccc2)cc1)c1ccccc1` reads 6.68% (inactive); that for `O=c1c2cc(-c3ccccc3)sc2nc2n1CCC2`, 9.92% (inactive).
